Source: PubChem BioAssay (NCI)
This is part of a sample that, as a whole, favours compounds with a hit. Of some 83,000 tested, about 20% had one in any assay.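 The test compound was applied at a single concentration to cells in 96-well plates for 48 hours, and percent growth was recorded.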 Unmarked numbers belong to inactive results. The source made the active and inactive calls. Rule for the calls: active = growth percent below 10; inactive = the rest.

Each compound was assayed on SW-620 colon (assay: NCI-60 one-dose screen, 48 h (100 = growth as untreated, 0 = no growth, -100 = all killed)). Conditions: 10 µM unless noted.

SMILES	growth
CCOc1ccc(NC(=O)c2cc(OC)c(OC)c(OC)c2)cc1	31.6%
COc1cc(-c2cc(-c3ccc(Nc4ncnc5cc(Cl)ccc45)cc3)nc(N3CCN(C)CC3)n2)cc(OC)c1OC	72.4%
COc1ccc(C/C(C)=C(\c2ccc(O)cc2)c2ccc(OCCN3CCCC3)cc2)cc1	104%
COC(=O)C1=C(C)NC(C)=C(C(=O)OCC(C)C)C1c1ccccc1[N+](=O)[O-] (centres undefined)	29.4%
O=C1CC2C=CCN2C=C1NC(=O)C1CCCCC1 (centres undefined)	107%
COc1ccc2nc3cc(Cl)ccc3c(NCCN)c2c1	-68.9% (active)
COc1cccc(/C=C2\COc3ccc(O)cc3C2=O)c1	18.1%
COC(c1ccc2ccccc2c1)C(C)C(F)F (centres undefined)	106%
COc1ccc(-c2ccc(-c3ccc(C(=N)N)cn3)s2)cc1	8.29% (active)
O=C1Nc2ccc(F)cc2/C1=C\c1nc(-c2ccccc2F)n2ccccc12	44.9%
CCN1C(=S)N(CC)C2C1NC(=S)N2/N=C/C=C/c1ccccc1OC (centres undefined)	23.8%
COc1ccc2c(c1)c(-c1nonc1-c1c[nH]c3ccc(Br)cc13)cn2C	33.7%
N#Cc1c(-c2ccccc2)c(C#N)c2c(C#N)c(N)nn2c1N	25.4%
COc1cccc(Nc2ccnc3[nH]c4ccc([N+](=O)[O-])cc4c23)c1	56.5%
Clc1nn2c(Cn3cnc4c(NCc5ccccc5)ncnc43)nnc2c2ccccc12	48.2%
O=C1CCC(C(=O)NN(c2ccccc2)c2ccccc2)N1 (centres undefined)	100%
O=C1/C(=C/c2ccccc2)CN(C(=O)c2cccnc2)C/C1=C\c1ccccc1	-54.4% (active)
COc1ccc(C(C)=O)cc1S(N)(=O)=O	103%
O=C(CBr)CN1C(=O)c2ccccc2C1=O	109%
CS(=O)(=O)Nc1cc(-c2ccc3ncnc(Nc4ccc5c(cnn5Cc5cccnc5)c4)c3c2)cnc1Cl	66.8%

SMILES	growth
Cc1c(N2CN3C[C@H](C)N4CN(c5c(C)n(C)n(-c6ccccc6)c5=O)CN5C[C@@H](C)N(C2)C3C54)c(=O)n(-c2ccccc2)n1C (some centres undefined)	103%
O=C(Nc1ncc(Cc2ccccc2Cl)s1)c1cccs1	58.6%
COc1ccc(Cc2nnc(Nc3nc4ccccc4s3)s2)cc1	97.8%
CCOC(=O)Nc1nc2ccc(SCC(C)C)cc2s1	33.8%
COc1cc(-c2nc3occn3c2-c2ccnc(NCCCNS(=O)(=O)c3ccccc3)n2)ccc1F	65.2%
CN(C)c1ccc(/C=C2/C=C(c3ccccc3)OC2=O)cc1	95.2%
COc1ccc(OC)c(-c2cn3nc(-c4c[nH]c5ccc(Br)cc45)sc3n2)c1	-3.33% (active)
CCNCc1ccc(O)c2ncccc12	33.1%
O=C(CCl)Nc1ccc2c(Nc3cc(O)ccc3Cl)ncnc2c1	-60.6% (active)
CCNC(=O)Oc1ccc(/C(=C(/C)Cc2ccc(OC)cc2)c2ccc(OCCN3CCCCCC3)cc2)cc1	70.7%
CC(C)(C)c1cc(C=Nc2cccc(C(F)(F)F)c2)c(O)c(C(C)(C)C)c1	101%
C(/C=C/c1ccccc1)=Nc1ccc(CCc2ccc(N=C/C=C/c3ccccc3)cc2)cc1	51.6%
Cn1cc(C(=O)c2nc(-c3c[nH]c4ccc(Br)cc34)no2)c2cc(Br)ccc21	-2.17% (active)
Cc1[nH]c(C(=O)Nc2ccc(C(N)=O)cc2NC(C)C)c(Cl)c1Cl	96.1%
O=C1OCC2=C1C(c1cccc(C(F)(F)F)c1)c1cc3c(cc1N2CCO)OCO3 (centres undefined)	23.3%
COc1ccc2cc(-c3cnc4nonc4n3)ccc2c1	26.9%
Cn1ncc2ccc(-c3nc(-c4ccccc4)[nH]c3-c3n[nH]c(=O)n3C3CC3)cc21	100%
Cn1ccnc1C(=O)/C=C/c1ccc(C(=O)Nc2ccc(F)cc2)cc1	4.13% (active)
O=C(CSc1nc2ccc([N+](=O)[O-])cc2[nH]1)Nc1cccc([N+](=O)[O-])c1	73.8%
